# From PubChem
# ssDAF12 agonist – S. stercoralis DAF-12 activation, primary screen; HEK293 ssDAF-12/GRIP1 lit1-tk-luc reporter, luminescence; % of 3 µM dafachronic acid response; activation, % at 6.8 µM; 1% of 370,000 active;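 active = activation above the mean over all tested compounds plus 3 SD, cut at about 0.9% in these data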;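 also: 0% = DMSO-only wells and 100% = 3 µM delta7-dafachronic acid wells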
# DAX1 inh-1 – blocks DAX1 repression of SF-1 activated StAR promoter. HEK293T StAR-luciferase reporter, SF-1/DAX-1 repression relief. inhibition, % at 6.8 µM. 1.1% of 370,000 active;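 active = inhibition above the mean over all tested compounds plus 3 SD, cut at about 3.6% in these data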;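 also: 0% = DAX-1 cells with DMSO and 100% = cells lacking DAX-1 with DMSO; higher inhibition means more luminescence from relief of DAX-1 repression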
# hgDAF12 agonist – hgDAF-12 agonism, primary luciferase screen; activation, % at 6.8 µM; 1.8% of 370,000 active; HEK293 GAL4-hgDAF12 UAS-luciferase reporter, agonist luminescence; normalized to butyrate control;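 active = activation above a cutoff set at the mean of all screened compounds plus 3 SD, cut at about 10% in these data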;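 also: 0% = DMSO wells and 100% = sodium butyrate wells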
# hcDAF12 agonist – H. contortus DAF-12 activation, primary screen. HEK293 hcDAF-12 lit1-tk-luc reporter, luminescence; 0% DMSO, 100% Δ7-dafachronic acid. activation, % at 6.8 µM. 1.4% of 370,000 active. AID 652067;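 active = activation above the mean of all tested compounds plus 3 SD, cut at about 5.5% in these data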;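 also: 100% = response to 3 µM Δ7-dafachronic acid high control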
# DAX1 inh-2 – inhibitors of human orphan nuclear receptor DAX1 (NR0B1). inhibition, % at 6.75 µM. P51843. 0.99% of 340,000 active. HEK293 Gal4-DAX1 luciferase reporter, luminescence;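 active = inhibition above the mean over all tested compounds plus 3 SD, cut at about 4.2% in these data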;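 also: 0% = DAX1-transfected cells with DMSO and 100% = empty-vector control cells with DMSO; inhibition shows as a rise in luminescence from relieved DAX1 repression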
# Target sequence (P51843 207-470 limits assumed): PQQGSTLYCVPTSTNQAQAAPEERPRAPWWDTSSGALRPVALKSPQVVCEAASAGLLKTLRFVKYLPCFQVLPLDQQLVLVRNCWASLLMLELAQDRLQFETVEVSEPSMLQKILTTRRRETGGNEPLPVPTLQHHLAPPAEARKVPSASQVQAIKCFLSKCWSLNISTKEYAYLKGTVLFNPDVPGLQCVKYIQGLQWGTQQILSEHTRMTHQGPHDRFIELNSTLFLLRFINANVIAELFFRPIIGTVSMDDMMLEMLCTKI
# * = called active by the depositor; / = no result given. Hits are enriched below; roughly 4.1% of the tested compounds scored in any of these assays.
SMILES,ssDAF12 agonist,DAX1 inh-1,hgDAF12 agonist,hcDAF12 agonist,DAX1 inh-2
Cc1cc(Nc2cc(F)c(F)c(F)c2)cc(=O)n1-c1cc(F)c(F)c(F)c1,-0.7,0.1,1.4,1.2,/
CN1CCC(C)(C(=O)Nc2ccc3c(c2)OCCO3)C1 (stereo not drawn),-0.2,0.6,-1.0,-1.3,/
COc1cccc(C=Nc2ccccc2C#N)c1O,2.1*,0.5,1.0,4.0,0.3
CCCC/C=C1/[C@@H](CC)N(Cc2ccc(OC)cc2OC)C2=N[C@H](c3ccccc3)CC(=O)N21,-1.6,/,-3.1,0.2,/
O=C(NCc1ccccc1)C1C(=O)Nc2ccccc2C(=O)N1Cc1ccccc1 (stereo not drawn),-0.3,0.1,-0.7,-1.2,/
CCCCNC(=S)N/N=C/c1sccc1C,-1.2,-0.5,10.9*,-1.4,2.2
COc1ccc(OC)c(/C=C/C(=O)Nc2ccc(OC)nc2)c1,-1.9,-0.7,1.2,-0.5,5.6*
Cc1ccc(COn2c(-c3ccc(Cl)cc3)nc3ccc([N+](=O)[O-])cc32)cc1,1.1*,2.7,10.4,2.1,4.7*
N/C(=N\OC(=O)c1cc([N+](=O)[O-])ccc1Cl)c1ccccn1,-1.3,-0.6,-1.2,-1.0,4.0
CCOC(=O)c1ccc2ncc(-c3ccccc3)nc2c1,-0.8,4.3*,3.9,0.4,2.4
CC(NC(=O)C1CCCC1)c1ccccc1 (stereo not drawn),-1.5,0.1,-1.6,-2.5,-0.6
O=C(Nc1nccs1)c1ccc(CSc2ccccc2)o1,0.4,6.2*,9.5,1.6,0.3
O=C(CSc1nnc(-c2cccnc2)n1-c1ccccc1)Nc1ccccc1,-0.7,0.4,11.6*,-1.6,-1.9
CCc1ccc(C(=O)NC(=S)Nc2ccc3c(c2)OCCO3)cc1,0.5,3.0,12.1*,3.2,3.2
COc1ccccc1CNC(=O)CSc1nnc2ccc(-c3cccnc3)nn12,-1.4,0.0,-1.7,0.2,4.4*
COc1ccccc1-c1nnc(SCC(=O)Nc2cccnc2Cl)n1C,0.9*,0.8,0.0,3.5,-0.1
Cc1ccnc(N(C(=O)c2cccs2)C(=O)c2cccs2)c1,0.0,2.2,12.5*,2.3,2.5
C=CCc1cc(Cl)ccc1OCCOCCNCCOC,-1.3,0.3,-1.6,-1.6,-0.2
O=C(CNC(=O)c1cccs1)c1ccc([N+](=O)[O-])cc1,-0.7,1.6,3.8,1.4,0.9
CS(=O)(=O)Nc1ccc(C(=O)Nc2ccc3ccccc3c2)cc1,1.3*,1.8,11.3*,3.9,1.9
CC1CCCCN1C(=O)COC(=O)c1cc([N+](=O)[O-])ccc1N1CCOCC1 (stereo not drawn),-1.0,-1.3,5.8,-1.7,0.7
O=S(=O)(c1cccs1)N1CCN(Cc2nc3ccccc3s2)CC1,-0.1,0.2,2.0,2.5,-1.0
Cc1ccc2c(CN3CCC(C)CC3)cc(=O)oc2c1,-0.6,2.3,10.8*,3.2,2.4
O=C(CSc1cccs1)Nc1cccc2ccccc12,-0.1,1.6,10.7*,4.6,0.7
COc1ccc(C(=O)CC(Sc2ccccc2N)c2ccc(OC)cc2)cc1 (stereo not drawn),0.6,4.1*,9.5,4.7,2.4
SMILES,ssDAF12 agonist,DAX1 inh-1,hgDAF12 agonist,hcDAF12 agonist,DAX1 inh-2
COc1ccc(-c2cc3ncnc(Cl)c3s2)cc1,0.0,1.0,10.9*,4.1,0.7
Nc1ccc(-c2cnc(-c3ccc(N)cc3)nc2)cc1,0.6,1.8,10.5*,4.5,-3.4
Cc1ccc(-c2csc(NC(=O)CSc3nc4ccccc4c(=O)n3CCCN(C)C)n2)cc1,-1.5,1.1,12.9*,0.8,2.4
CC(=O)c1sc(NC(=O)COc2ccccc2)nc1C,-0.1,2.2,9.6,2.0,4.5*
O=C(N/N=C/c1ccccc1Cl)c1ccc(F)cc1,-1.6,1.8,12.6*,2.6,1.9
O=C1CC(c2ccc3c(c2)OCCO3)Oc2ccc([N+](=O)[O-])cc21 (stereo not drawn),-2.3,0.0,-5.3,-2.5,4.7*
COc1ccccc1Cc1c(-c2ccc(C#N)cc2)nc2ccc(Br)cn12,-0.9,0.4,4.1,6.0*,/
C/C(=N\OC(=O)c1ccc(F)cc1)c1nccs1,1.1*,-0.2,1.8,1.6,1.4
O=C1Nc2ccccc2N(O)N1c1ccc(S(=O)(=O)Nc2ccccn2)cc1,0.9*,0.7,3.1,3.3,1.0
CC(=O)N1CCCN(C(=O)c2cc(COc3c(F)cccc3F)on2)CC1,-1.1,-0.7,0.6,0.2,0.5
Cc1cc(Nc2ccc(C)c(Cl)c2)nc(N2CCOCC2)n1,-1.0,0.1,-0.6,-2.2,/
CCN(CC)CCCNc1nc(-c2ccccc2)nc2ccccc12,-1.3,0.6,1.5,4.5,1.3
COc1ccc(N)cc1CN1CCN(c2ncc(Cc3ccccc3)cn2)CC1,-1.1,-0.7,0.4,2.8,/
Oc1ccc(/C=C/c2ccc3cccc(O)c3n2)cc1Br,-0.7,1.4,10.5*,2.5,1.3
CC(C)c1ccc(C2c3[nH]c4ccccc4c3C[C@H]3C(=O)N(c4ccccc4C(=O)N4CCC(C(=O)O)CC4)C(=O)N23)cc1 (stereo partly drawn),-0.8,0.1,3.8,5.8*,2.9
CCc1ccc2nc3nc(C)cc(C)c3c(N)c2c1,-0.4,0.2,3.4,2.2,0.3
C=CCN1C(=O)c2n[nH]c(COC)c2C1c1ccc(C)cc1 (stereo not drawn),-1.4,-0.2,-0.9,-1.6,/
O=C(c1ccccc1C(F)(F)F)N1CCN(S(=O)(=O)c2ccccc2)CC1,-0.8,0.6,-1.1,-1.0,7.5*
N#C/C(=C\c1ccc(-c2ccc(C(=O)O)cc2)o1)C(=O)NCC1CCCO1 (stereo not drawn),/,/,/,/,0.8
O=C(c1ccc(-c2ccccc2Cl)o1)N1CCCC(C(F)(F)F)C1 (stereo not drawn),-1.1,3.2,3.4,0.2,1.0
Cc1ccc(-c2nc(N=Nc3ccc(O)cc3)n[nH]2)cc1,-1.6,2.7,11.3*,0.4,-1.4
COC(=O)c1cc2c(c3c4cc(F)ccc4n(S(=O)(=O)c4ccc(C)cc4)c13)C(=O)N(c1ccc(OC)cc1)C2,-0.1,0.5,2.4,0.8,/
CC(=O)N1CCN(c2ccc(N3CCN(Cc4ccccc4)[C@@H](C)C3)c(C)c2)[C@@H](C)C1,-1.0,-1.4,3.9,-1.2,/
COc1ccc(NC(=O)Nc2cc(C)ccc2OC)cc1,-1.6,-0.3,2.5,-2.0,0.0
Cc1cccc(N(C(=O)CCC(=O)Nc2cc(C)on2)C(C(=O)NC2CCCC2)c2ccc(C)o2)c1 (stereo not drawn),2.2*,1.0,3.8,-1.0,-1.0
CSc1snc(SCC(N)=O)c1C#N,-1.5,0.0,11.8*,-1.2,-0.1
COc1ccc(NC(=O)Nc2ccc3c(c2)C(=O)N([C@H](C)CO)C[C@H](C)[C@@H](CN(C)S(=O)(=O)c2ccc(OC)cc2)O3)cc1,-0.8,0.0,-0.6,-0.8,6.4*
